Laboratory results as given in PubChem BioAssay (NCI).
Several values for one entry are separate records, joined by “and”; a condition that tells them apart may be missing. Equal values may be shown once. Compounds without any hit were thinned out: in the full panel of roughly 83,000, 20% have a hit.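 Compound tested at a single concentration for 48 hours in 96-well plates; a percent growth value below 10 was scored as active.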 A number with no mark means an inactive call. Activity calls are given as the source filed them.

These molecules were tested on MDA-MB-468 breast (assay: NCI-60 one-dose screen, 48 h (100 = growth as untreated, 0 = no growth, -100 = all killed)). Settings: 10 µM unless noted.

For `Cc1cc(N2CCN(C)CC2)nc(NC2CCCC(Nc3ccnc4cc(Cl)ccc34)C2)n1` (stereo not given), the growth was -52.1% (active).
In the case of `COC(=O)c1c2c(c(C)[n+]([O-])c1C)C(=O)C(NCc1cccc(OC)c1)=CC2=O`, the growth is reported as -21.3% (active).
`O=C(Nc1ccccc1C(=O)N/N=C(\c1ccccc1)c1ccccn1)c1ccccc1` was tested, and the growth was -19.4% (active).
For `NC(=O)c1c(NC(=O)c2ccc(C(F)(F)F)cc2Cl)sc2c1CCC(=O)C2`, the growth was -33.8% (active).
In the case of `COc1ccccc1/C=N\N=C(N/N=C/c1ccccc1OC)N/N=C/c1ccccc1OC`, the growth is reported as 58.3% and 10.5%.
`Fc1ccc(CNc2c3ccccc3nc3ccccc23)c(F)c1` was tested, and the growth was -4.03% (active).

Compared with `Cn1cc(-c2ccc(F)c(C(F)(F)F)c2)nc1C1CCN(c2ncnc3[nH]ncc23)CC1`, `CN1CCOCCOCCOc2ccccc2NC(=O)c2nc(cnc2N)-c2ccc(cc2)S1(=O)=O` is lower in growth: 64.6% for the first, 41.4% for the second.

Compared with `C=CC(=O)Nc1cccc(Oc2nccc(Nc3nnc(-c4ccc(Br)cc4)s3)n2)c1`, `CC(C)NC(=O)c1cc(-c2ccc(NC(=O)Nc3ccc(F)cc3)cc2)nc2cccnc12` is lower in growth: 114% for the first, 88.9% for the second.

First: C=CCn1c(SCC(=O)Nc2ccc(C(=O)/C=C/c3cccc([N+](=O)[O-])c3)cc2)nnc1-c1c[nH]c2ccccc12
Second: COc1ccc(-c2cc(-c3nnc(SCC(=O)Nc4ccc(C(C)=O)cc4)o3)c3ccccc3n2)cc1
The growth of the first is higher: 81.9% for the first, 45.5% for the second.

Going from `CCNC(=O)C#Cc1ccc2c(C(=Nc3ccc(CN(C)C)cc3)c3ccccc3)c(O)[nH]c2c1` to `CCCCNC(=O)Oc1ccc(/C(=C(\C)c2ccccc2)c2ccc(OCCN3CCCCC3)cc2)cc1`, the growth rises from 17.2% to 66.8%.

Going from `O=C(CCCCNC(=O)c1nc(-c2ccccc2)n(-c2ccccc2)n1)NO` to `O=C1N(Cc2ccccc2Cl)c2ccccc2C12NN=C(c1ccccc1)S2` (stereo not given), the growth rises from 55.4% to 57.2%.

First: CNc1ccc(CSc2ccc(C)cc2)cc1
Second: COc1ccc(Nc2nnc(SCc3ccccc3F)s2)cc1
The growth of the first is lower: 15.6% for the first, 55.9% for the second.

First: CC(C)(C)N1CC(OC(N)=O)C1
Second: COC(=O)[C@H](C)NC(=O)NC(=O)NC(=O)CI
The growth of the first is higher: 84.9% for the first, 70.2% for the second.

Going from `Cc1nc2ncccc2nc1Nc1ccc(S(=O)(=O)Nc2cncs2)cc1` to `NNc1nc(-c2cccnc2)nc2c1sc(=S)n2-c1ccccc1`, the growth rises from 97.7% to 115%.

First: C=CCOc1ccc(Cl)cc1Cl
Second: CCCCOc1nc2c(C)cccc2cc1-c1cc(-c2ccc(Cl)cc2)nc(-c2ccc(Cl)cc2)c1
The growth of the first is higher: 111% for the first, 102% for the second.

Going from `CN(C)c1ccc2c(c1)OC(N)=C(C#N)C2c1ccc2c(c1)CCO2` (stereo not given) to `N[C@H]1CCC[C@@H]1NCCCCN1C(=O)c2cccc3cccc(c23)C1=O`, the growth rises from 18.3% to 50.4%.

Going from `COc1cc(OC)c(/C=C/C(=O)c2c(OC)cc(OC)cc2OC)c(OC)c1` to `COc1cccc(-c2[nH]c(=S)ncc2C(=O)c2ccccc2)c1`, the growth rises from 14% to 59.4%.

Going from `CCOP(=O)(OCC)OC[C@]12CCC(C)(C)C[C@H]1C1=CC[C@@H]3[C@@]4(C)CC[C@H](OP(=O)(OCC)OCC)C(C)(C)[C@@H]4CC[C@@]3(C)[C@]1(C)CC2` to `CCN1CCN(C(=O)[C@]23CCC(C)(C)C[C@H]2C2=CC[C@@H]4[C@@]5(C)CC/C(=N/O)C(C)(C)[C@@H]5CC[C@@]4(C)[C@]2(C)CC3)CC1`, the growth rises from 40.9% to 47%.

Compared with `CNC(=S)Sc1ccc([N+](=O)[O-])cc1[N+](=O)[O-]`, `Cc1nc(/N=C(\N)NC(=O)Nc2cccc([N+](=O)[O-])c2)sc1C` is lower in growth: 35.6% for the first, 11.6% for the second.

First: O=C(CCc1nnc2sc(OCc3ccccc3)nn12)c1nc2ccc([N+](=O)[O-])cc2[nH]1
Second: O=C(Oc1ccccc1[N+](=O)[O-])C1CCCN1C(=O)OCc1ccccc1 (stereo not given)
The growth of the first is higher: 109% for the first, 97.3% for the second.

First: O=C(O)c1ccc(CO)o1
Second: CCC/C(=N/NC(N)=O)c1ccco1
The growth of the first is higher: 103% for the first, 102% for the second.

Compared with `c1csc(-c2cnc3nonc3n2)c1`, `CSc1nc(NCCO)c(C#N)c(-c2cccc(N)c2)n1` is higher in growth: 67.5% for the first, 116% for the second.

Going from `CN(C)c1ccc(NC(=O)c2ccc(/C=C/C(=O)c3ncc[nH]3)cc2)cc1` to `CCOC(=O)/C=C/c1ccc(C(=O)OCC)[nH]1`, the growth rises from 45.6% to 53.5%.
